An excerpt weighted towards active compounds, which were near 6.2% of everything screened.
VP16 counter – inhibits Gal4-VP16 luciferase reporter, ROR gamma counter-screen | 3.5% of 310,000 active | AID 2546 | Potency, µM (highest dose often 53.6 µM), actives largely listed as inhibitors | Drosophila S2 Gal4-VP16 UAS-luciferase, luminescence, 20 h;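 note: Gal4-VP16 expression switched on by copper sulfate through the metallothionein promoter; nearly all actives have a fitted effect of over 50% in size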
RORg inh – blocks mouse ROR gamma transcriptional activity | P51450 | Drosophila S2 Gal4-RORgamma UAS-luciferase reporter, 20 h | Potency, µM (series often up to 53.6 µM), usual class: inhibitors | 5.4% of 310,000 active | AID 2551; note: nearly all actives have a fitted effect of over 60% in size
Target sequence (P51450 whole entry, looked up, the tested form may be a part): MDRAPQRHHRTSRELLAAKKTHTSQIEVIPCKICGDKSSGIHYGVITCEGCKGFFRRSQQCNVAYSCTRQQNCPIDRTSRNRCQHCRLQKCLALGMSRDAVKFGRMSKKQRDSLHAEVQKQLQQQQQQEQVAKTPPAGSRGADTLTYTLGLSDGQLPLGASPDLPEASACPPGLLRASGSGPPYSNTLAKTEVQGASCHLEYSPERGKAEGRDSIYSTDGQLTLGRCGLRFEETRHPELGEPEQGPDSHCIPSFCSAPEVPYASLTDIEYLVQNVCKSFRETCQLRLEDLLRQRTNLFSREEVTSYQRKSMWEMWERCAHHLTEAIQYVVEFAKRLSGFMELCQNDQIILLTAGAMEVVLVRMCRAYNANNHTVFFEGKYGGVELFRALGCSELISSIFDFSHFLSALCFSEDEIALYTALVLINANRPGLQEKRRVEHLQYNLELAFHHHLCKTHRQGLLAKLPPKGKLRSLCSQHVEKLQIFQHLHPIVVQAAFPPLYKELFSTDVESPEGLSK
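In this cell-based reporter format, copper sulfate (700 uM final) drives Gal4–ROR gamma fusion expression from a metallothionein promoter in Drosophila Schneider cells; compounds preincubated 1 hr, reporter read after 20 hr at ambient temperature.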
KinaseGlo FLuc – Kinase-Glo luciferase inhibition (counter-screen); Q27757; Potency, µM (doses to about 38.3 µM), hits mostly inhibitors; Kinase-Glo luciferase, ATP luminescence, 8 min; 0.28% of 200,000 active; note: nearly all actives have a fitted effect of over 60% in size
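Compound is pinned into ATP-containing buffer (10 uM ATP, imidazole pH 7.2, 7 mM MgCl2). Kinase-Glo luciferase reagent is then added. Light output is recorded following an 8-min room-temperature incubation.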
Each line names hits and unclear results; the compound was inactive in the other large screens; ! = not confirmed by another sample. Calls come from the whole dose curve; as a rule, active = well fitted curve in the direction sought with a large enough effect; inconclusive = small, poorly fitted or top-dose-only effect, or another doubt; inactive = no such curve, though single readings can be large; an effect the other way counts as inactive or inconclusive.

COc1ccc(/C=N/Nc2ccc(C(=O)O)cc2)c(OC)c1OC	none (no result: KinaseGlo FLuc)
CS(=O)(=O)NN1C(=O)c2ccccc2NC1c1ccccc1O (stereo not drawn)	none
CN(Cc1ccccc1)S(=O)(=O)c1nnc(NC(=O)c2ccccc2)s1	none (no result: KinaseGlo FLuc)
O=C(NC12CC3CC(CC(C3)C1)C2)N1CCN(c2nc(-c3ccccc3)cs2)CC1	VP16 counter inconclusive
O=C(CCCc1ccccc1)NC12CC3CC(CC(C3)C1)C2	none (no result: KinaseGlo FLuc)
COc1ccc(NC(=O)Nc2ccccc2SC)cc1	KinaseGlo FLuc 10µM
Cc1ccc(OC(C)C(=O)Nc2ccncc2)cc1 (stereo not drawn)	VP16 counter 18µM, RORg inh inconclusive (no result: KinaseGlo FLuc)
CS(=O)(=O)N1CCC2(CCCN(c3ccccn3)C2)CC1	none
Cc1cnc(NC(=O)CSc2nnc(COc3ccccc3)o2)s1	none (no result: KinaseGlo FLuc)
O=C(Nc1ccc2c(c1)OCCO2)c1cccs1	KinaseGlo FLuc inconclusive
NC(=S)N=Nc1c(O)n(Cc2ccccc2)c2ccccc12	VP16 counter inconclusive, RORg inh 3.2µM
COCC(C)NC(=O)CCS(=O)(=O)c1nc(-c2ccc(OC)cc2)cc(C(F)(F)F)n1 (stereo not drawn)	none (no result: VP16 counter)
Cc1cc(OC(C)C(=O)Nc2ccncc2)ccc1Cl (stereo not drawn)	VP16 counter 11µM (no result: KinaseGlo FLuc)
COCCN(C(=O)CSc1nc2ccccc2c(=O)n1CCOC)c1c(N)n(Cc2ccccc2)c(=O)[nH]c1=O	none (no result: KinaseGlo FLuc)
CCOc1ccc(N2CC(C(=O)Nc3ccc(OC)c(S(=O)(=O)N4CCCCC4)c3)CC2=O)cc1 (stereo not drawn)	RORg inh inconclusive
Nc1ccccc1S[C@@H](C[N+](=O)[O-])c1ccc2c(c1)OCO2	none (no result: VP16 counter, RORg inh)
CCC(C)NC(=S)Nc1ccc(F)cc1 (stereo not drawn)	VP16 counter inconclusive, RORg inh 10µM (no result: KinaseGlo FLuc)
COc1ccc(C(=O)NNC(=O)CSc2nnnn2-c2cc(OC)cc(OC)c2)cc1	VP16 counter inconclusive (no result: KinaseGlo FLuc)
COc1cc(/C=N/n2c(-c3ccccc3)n[nH]c2=S)cc(OC)c1OC	none (no result: KinaseGlo FLuc)
OC(CNCc1ccc(F)cc1)(c1ccc(F)cc1)c1ccc(F)cc1	none
S=C(NCCc1ccncc1)Nc1cccc2ccccc12	VP16 counter inconclusive, RORg inh 10µM
O=C1C(=O)c2ccccc2C(O)=C1Cc1ccccc1	none (no result: VP16 counter, RORg inh)
Cc1cnc(NC(=O)C2COc3ccccc3O2)s1 (stereo not drawn)	VP16 counter 8.9µM, RORg inh 7.1µM
Cc1cc(C)cc(NC(=S)Nc2cccc3ccccc23)c1	none (no result: KinaseGlo FLuc)
c1csc(-c2ccn[nH]2)c1	none (no result: KinaseGlo FLuc)
CCCCNC(=S)N=Nc1c(O)n(Cc2ccccc2)c2ccccc12	VP16 counter 6.3µM, RORg inh 6.3µM (no result: KinaseGlo FLuc)
N#Cc1cccc(-c2nc(Nc3ccccc3)c3ccccc3n2)c1	none
CCCOc1cccc(-c2nn(-c3ccccc3)cc2/C=C(\C#N)C(=O)NCCCn2ccnc2)c1	VP16 counter inconclusive
COc1ccc(-c2c(-c3ccc(O)cc3O)n[nH]c2C(F)(F)F)cc1	VP16 counter 10µM (no result: KinaseGlo FLuc)
N#C/C(=C\c1c[nH]c2ccccc12)C(=O)Nc1ncc(Cc2ccc(Cl)cc2Cl)s1	VP16 counter 2.2µM, RORg inh 1.4µM
Cc1cccc(N2C(=O)c3cccc4c(N)ccc(c34)C2=O)c1	none (no result: KinaseGlo FLuc)
CCCNC(=S)Nc1ccc(Nc2ccccc2)cc1	VP16 counter 15.8µM, RORg inh 5.01µM
Cc1ccc(CNC(=O)CCC(=O)c2cccs2)cc1	RORg inh 12.6µM
CN1CCN(C(=S)Nc2cccc(S(=O)(=O)N(C)C)c2)CC1	none
Cc1ccccc1-c1n[nH]c(=S)n1Cc1ccccc1	none
S=c1[nH]nc(CCc2nc3ccccc3[nH]2)n1-c1ccccc1	none
CC1(C)CCc2cc(CN3CCN(c4ccccn4)CC3)ccc2O1	none (no result: KinaseGlo FLuc)
Nc1c(C(=O)Nc2ccc3c(c2)OCCO3)nnn1CCc1ccccc1	RORg inh inconclusive
Cc1cccc(N=Nc2c(C)[nH]n(C(N)=S)c2=O)c1C	VP16 counter 1.6µM, RORg inh 0.4µM
CN1/C(=C\C(=O)COC(=O)CN2C(=O)C3CC=CCC3C2=O)C(C)(C)c2ccccc21 (stereo not drawn)	VP16 counter 4.47µM, RORg inh inconclusive
COc1cccc(NC(=O)Nc2cc(C(=O)NC(C)C)ccc2N2CC3CC(C2)c2cccc(=O)n2C3)c1 (stereo not drawn)	none (no result: KinaseGlo FLuc)
Fc1cccc(CO/N=C/c2c(-c3ccccc3)nc3ccc(Cl)cn23)c1	none
Cc1cc2cc(CCNC(=O)C3c4ccccc4Oc4ccccc43)c(=O)[nH]c2cc1C	none
Cc1c(-c2ccccc2)[nH]n2c(=O)c3c(nc12)CCCC3	VP16 counter inconclusive
CCCCNC(=S)N/N=C/c1cc(C)ccc1C	VP16 counter 3.2µM, RORg inh 1.8µM
CNC(=S)N/N=C/c1cc(Br)c(OCc2ccncc2)c(OC)c1	VP16 counter inconclusive (no result: KinaseGlo FLuc)
O=C(NC(=S)Nc1cccnc1)c1ccccc1	none (no result: KinaseGlo FLuc)
CCOC(=O)N1CCN(C(=O)CSc2ccc3nnc(CCNC(=O)c4ccc(OC)cc4)n3n2)CC1	none
CCc1ccc(OCC(=O)N2CCN=C2c2ccccc2)cc1	none
C=CCn1c(CSc2nnc(-c3ccccc3)n2C)n[nH]c1=S	none (no result: KinaseGlo FLuc)
CCOC(=O)C1=C(C)NC(=O)NC1c1ccc(-c2ccc(F)cc2)o1 (stereo not drawn)	none (no result: KinaseGlo FLuc)
Cc1cc(C(=O)Nc2cccc(NC(=O)c3ccco3)c2)ccc1[N+](=O)[O-]	RORg inh inconclusive (no result: KinaseGlo FLuc)
N#Cc1c(-c2cccs2)cc(-c2cccnc2)nc1N	none
Cc1c(CCOC(=O)c2cc([N+](=O)[O-])cc([N+](=O)[O-])c2)sc[n+]1CCCCS(=O)(=O)[O-]	none
CC(=O)OCC(NC(=O)C(C)NC(=O)OC(C)(C)C)C1OC(n2cc(C)c(=O)[nH]c2=O)C(OC(C)=O)C1OC(C)=O (stereo not drawn)	none (no result: KinaseGlo FLuc)
Cn1c(=O)[nH]c(=O)c2c1nc(N1CCCCC1)n2C/C=N/Nc1ccc(C(=O)O)cc1	VP16 counter inconclusive, RORg inh 7.1µM (no result: KinaseGlo FLuc)
O=C(N/N=C/c1cc([N+](=O)[O-])cc(Br)c1O)C12CC3CCC(CC(C3)C1)C2	VP16 counter 3.98µM, RORg inh 5.01µM (no result: KinaseGlo FLuc)
N#C/C(=C(/O)CN1C(=O)c2ccccc2C1=O)c1nc2ccccc2[nH]1	VP16 counter inconclusive, RORg inh 11µM
S=c1nccc(-c2ccc3c(c2)CCO3)[nH]1	VP16 counter 6.3µM, RORg inh 3.2µM (no result: KinaseGlo FLuc)
Cc1ccc(C)c(N2CCN(C(=O)c3ccc(Cn4c(=S)[nH]c5ccc(N6CCOCC6)cc5c4=O)cc3)CC2)c1	RORg inh 2.8µM
O=C1SC(SC(=Nc2ccccc2)Nc2ccccc2)C(=O)N1c1ccccc1 (stereo not drawn)	none
CC(=O)c1ccc(NC(=S)Nc2ccn(Cc3ccc(Br)cc3)n2)cc1	none
CCCOc1ccc(CCc2n[nH]c(=S)n2-c2ccccc2)cc1	RORg inh 2.8µM
Cc1ccc(NC(=O)CCS(=O)(=O)c2ccc3nc(C)sc3c2)cc1	none (no result: KinaseGlo FLuc)
CC(Sc1ncnc2ccccc12)C(=O)Nc1ccc2c(c1)OCCO2 (stereo not drawn)	RORg inh inconclusive
CC[C@H](C)[C@H](NC(=O)CNC(=O)[C@H](CC(C)C)NC(=O)[C@H](CC(C)C)NC(=O)[C@H](CCC(N)=O)NC(=O)[C@H](CCC(N)=O)NC(=O)[C@H](CC(=O)O)NC(=O)[C@H](CCCCN)NC(=O)[C@H](CC(C)C)NC(=O)[C@H](Cc1ccc(O)cc1)NC(=O)[C@H](CCCNC(=N)N)NC(=O)[C@H](CCC(=O)O)NC(=O)[C@@H](NC(=O)[C@H](C)NC(=O)[C@H](CC(C)C)NC(=O)[C@@H](NC(=O)[C@@H](N)CCCNC(=N)N)[C@@H](C)CC)C(C)C)C(=O)N[C@@H](Cc1c[nH]c2ccccc12)C(=O)NCC(=O)N[C@@H](CS)C(=O)N[C@@H](CO)C(=O)O	none (no result: KinaseGlo FLuc)
COc1ccc(CNC(=S)N/N=C(\C)c2ccc(OC)cc2)cc1	VP16 counter 5.01µM, RORg inh 6.31µM (no result: KinaseGlo FLuc)
Cc1cc(F)ccc1NC(=O)c1cc(S(=O)(=O)N2CCc3ccccc32)cn1C	none (no result: KinaseGlo FLuc)
Cc1ccc(CNC(=O)C(=O)NCC2OCCN2S(=O)(=O)c2ccc3c(c2)OCCO3)cc1 (stereo not drawn)	none
CCCCCCCCCCCCCC[n+]1ccc(C)cc1	VP16 counter 3.98µM, RORg inh inconclusive (no result: KinaseGlo FLuc)

Bioassay records: PubChem BioAssay, National Center for Advancing Translational Sciences (NCATS)
